# Reference: PubChem BioAssay (EPA / NIEHS)
# Results filed as inconclusive are left out. The source made the active and inactive calls. Rule for the calls, unless noted: active = hit-call score of the fitted dose curve at least 0.9, where 1 is the maximum; inactive = score below 0.9.
# Columns and labels:
# [1] = CCTE_Harrill_HTTr_Viability_MCF7: CCTE's 6-hour Cell Viability Assessment for the High-Throughput Transcriptomics (HTTr) Platform, in MCF-7 cells cultured in DMEM + 10% fetal bovine serum, Harrill Lab (AID 2284010)
# Outline: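 Cells were dosed with chemicals in an eight-point dilution series, imaged 6 hours later for propidium iodide uptake, and the endpoint was analyzed by bidirectional fitting against DMSO as negative control.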
# [2] = CCTE_Harrill_HTTr_Apoptosis_MCF7: CCTE's 6-hour Apoptosis Assessment for the High-Throughput Transcriptomics (HTTr) Platform, in MCF-7 cells cultured in DMEM + 10% fetal bovine serum, Harrill Lab (AID 2284011)
# Outline: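 Cells are dosed with test chemicals at eight concentrations and imaged 6 hours later for caspase-3/7 activity using a green fluorogenic detection reagent. Activity is fitted in both directions against DMSO controls.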
# [3] = CCTE_Harrill_HTTr_CellCount_MCF7: CCTE's Cell Proliferation Assessment for the High-Throughput Transcriptomics (HTTr) Platform, Harrill Lab (AID 2284012; active = hit-call score of the fitted dose curve at least 0.9, where 1 is the maximum;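 note: count of Hoechst-stained nuclei per well by high-content imaging in MCF-7 cells; cells exposed to compound for six hours; intended direction is loss of nuclei count meaning fewer cells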)
# Outline: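 Chemicals in eight-point dilution series are added to MCF-7 cells for six hours, nuclei are stained with Hoechst and imaged, and per-well nuclei counts are fitted in both directions relative to DMSO controls.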
smiles,measurement,setting,value
CCCCCCCCCCCC[N+](C)(C)Cc1ccccc1,AC50,[1],68.8 µM (active)
same,AC50,[2],70.8 µM (active)
same,AC50,[3],70.3 µM (active)
c1cnc2c(c1)ccc1cccnc12,outcome,[1],inactive
same,outcome,[3],inactive
C=CC(C)(CCC=C(C)C)OC(C)=O (configuration not stated),outcome,[1],inactive
same,outcome,[3],inactive
CC(C)(c1ccc(Oc2ccc(N)cc2)cc1)c1ccc(Oc2ccc(N)cc2)cc1,outcome,[1],inactive
same,outcome,[3],inactive
CC(C)(C)c1ccc(O)c(O)c1,outcome,[1],inactive
same,outcome,[3],inactive
O=C(O)c1cccc(C(=O)O)n1,outcome,[1],inactive
same,outcome,[3],inactive
C[C@]12CC[C@@H]3c4ccc(O)cc4CC[C@H]3[C@@H]1C[C@@H](O)[C@@H]2O,outcome,[1],inactive
same,outcome,[3],inactive
Cn1sccc1=O,outcome,[1],inactive
same,outcome,[3],inactive
O=C(O)C(=O)O,outcome,[1],inactive
same,outcome,[3],inactive
CC(C)c1c(C(=O)Nc2ccccc2)c(-c2ccccc2)c(-c2ccc(F)cc2)n1CC[C@@H](O)C[C@@H](O)CC(=O)O,outcome,[1],inactive
same,outcome,[2],inactive
same,outcome,[3],inactive
